Rows were chosen to be rich in hits. Some 5.7% of all compounds tested hit in one or more screens of this group.
hcDAF-12 act = H. contortus DAF-12 nuclear receptor activators, primary screen, cell-based, luminescence, HEK293, lit1-tk-luc reporter; 370,000 tested, 1.4% active; activation, % at 6.8 µM; HEK293 hcDAF-12 lit1-tk-luc reporter; 0% DMSO, 100% Δ7-dafachronic acid;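 active = activation above the mean of all tested compounds plus 3 SD, cut at about 5.5% in these data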
AHR activator = AHR activators, primary screen, cell-based, luminescence, luciferase reporter, human | Aryl hydrocarbon receptor (Homo sapiens), P35869 | AHR-responsive luciferase reporter cells | activation, % at 5 µM | 320,000 tested, 2.5% active | AID 2796, 2010; in the data active = activation above about 47%
Target sequence (P35869 whole entry, looked up): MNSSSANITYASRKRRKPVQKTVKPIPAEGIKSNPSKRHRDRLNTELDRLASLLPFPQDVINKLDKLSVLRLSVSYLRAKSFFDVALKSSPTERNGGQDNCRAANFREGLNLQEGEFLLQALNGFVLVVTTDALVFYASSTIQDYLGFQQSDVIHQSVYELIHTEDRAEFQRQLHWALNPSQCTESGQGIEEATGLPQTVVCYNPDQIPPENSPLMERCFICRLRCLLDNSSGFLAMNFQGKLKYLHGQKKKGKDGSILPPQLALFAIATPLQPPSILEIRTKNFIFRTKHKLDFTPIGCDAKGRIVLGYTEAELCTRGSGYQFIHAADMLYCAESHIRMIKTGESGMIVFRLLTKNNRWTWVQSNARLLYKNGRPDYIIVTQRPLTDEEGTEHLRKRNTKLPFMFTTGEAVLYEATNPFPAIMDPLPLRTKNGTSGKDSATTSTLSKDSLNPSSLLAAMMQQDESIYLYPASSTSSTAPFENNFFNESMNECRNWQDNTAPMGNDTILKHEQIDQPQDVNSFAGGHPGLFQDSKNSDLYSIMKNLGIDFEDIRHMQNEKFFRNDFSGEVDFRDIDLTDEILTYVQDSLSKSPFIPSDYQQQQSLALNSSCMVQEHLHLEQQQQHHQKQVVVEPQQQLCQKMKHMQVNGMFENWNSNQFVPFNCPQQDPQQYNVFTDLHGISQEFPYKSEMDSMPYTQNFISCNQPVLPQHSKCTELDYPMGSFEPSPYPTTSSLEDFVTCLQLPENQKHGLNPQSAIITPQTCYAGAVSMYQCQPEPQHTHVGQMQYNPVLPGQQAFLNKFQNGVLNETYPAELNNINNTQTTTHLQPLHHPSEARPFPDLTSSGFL
ssDAF12 agonist = S. stercoralis DAF-12 nuclear receptor activators, primary screen, cell-based, luminescence, HEK293, GRIP1 co-expression, lit1-tk-luc; Nuclear hormone receptor DAF-12 (Strongyloides stercoralis); HEK293 ssDAF-12/GRIP1 lit1-tk-luc reporter; % of 3 µM dafachronic acid response; activation, % at 6.8 µM; 370,000 tested, 1% active;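 active = activation above the mean over all tested compounds plus 3 SD, cut at about 0.9% in these data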
DAX1 inh-1 = DAX1 (NR0B1) inhibitors on StAR promoter, primary screen, cell-based, luminescence, SF-1 (NR5A1), full-length DAX-1; HEK293T StAR-luciferase reporter, SF-1/DAX-1 repression relief; 370,000 tested, 1.1% active; inhibition, % at 6.8 µM; AID 652010, 2013;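 active = inhibition above the mean over all tested compounds plus 3 SD, cut at about 3.6% in these data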;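 note: higher inhibition means more luminescence from relief of DAX-1 repression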
DAX1 inh-2 = DAX1 (NR0B1) inhibitors, primary screen, cell-based, HEK293, Gal4-DAX1, luciferase luminescence | Nuclear receptor subfamily 0 group B member 1 (Homo sapiens), P51843 | HEK293 Gal4-DAX1 luciferase reporter | inhibition, % at 6.75 µM | 340,000 tested, 0.99% active;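 active = inhibition above the mean over all tested compounds plus 3 SD, cut at about 4.2% in these data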;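 note: inhibition shows as a rise in luminescence from relieved DAX1 repression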
hgDAF12 agonist = H. glycines DAF-12 receptor agonists, primary screen, cell-based, luminescence, HEK293, GAL4 fusion, UAS-luciferase; Nuclear hormone receptor DAF-12 (Heterodera glycines), GAL4 fusion; 370,000 tested, 1.8% active; HEK293 GAL4-hgDAF12 UAS-luciferase reporter, agonist luminescence; normalized to butyrate control; AID 687014, 2013; activation, % at 6.8 µM;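 active = activation above a cutoff set at the mean of all screened compounds plus 3 SD, cut at about 10% in these data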
Hits are given with their value; - = inactive; . = not tested or not shown.

SMILES	hcDAF-12 act	AHR activator	ssDAF12 agonist	DAX1 inh-1	DAX1 inh-2	hgDAF12 agonist
C[C@]12c3[nH]c4cc(-c5ccco5)ccc4c3CCN1C(=O)[C@@H](CC(=O)NCC13CC4CC(CC(C4)C1)C3)C[C@@H]2C(=O)N1CCOCC1	-	.	-	-	-	-
COC(=O)Cc1[nH]c(=O)[nH]c1C(=O)OC	-	-	-	-	4.6	-
CC(=O)Nc1cccc(-c2csc(C(O)c3cccc(Cl)c3)n2)c1 (configuration not stated)	-	.	-	-	.	-
O=C(N/N=C/c1cccs1)c1ccc2ccccc2c1	-	-	-	-	-	-
CN(C(=O)c1ccccc1OCC(=O)Nc1ccc(Br)cc1)c1ccccc1	-	.	1.0	-	.	-
O=S(=O)(Nc1cccc(-c2ccc(N3CCCCCC3)nn2)c1)c1ccc(C(F)(F)F)cc1	6.4	-	-	-	-	-
O=C(Nc1ccc(N2CCCC2=O)cc1)c1cccc(F)c1	-	-	-	-	-	11
COc1ccc(/C(N)=N/OC(=O)c2cccc([N+](=O)[O-])c2C)cc1	-	54	-	-	-	-
CCOc1ccc2oc(C(=O)NC(C)(C)CC)c(C)c2c1	-	-	-	-	-	13
O=Cc1c(SCCO)nc2ccccn2c1=O	-	-	-	-	-	-
COc1ccc(O)c(-c2cc(-c3cccc(Br)c3)n[nH]2)c1	-	64	-	-	-	-
Cc1ccc2nc3ccc(N4CCN(C)CC4)nn3c(=O)c2c1	5.7	-	-	4.3	-	-
O=C(NCc1ccccn1)Nc1ccc(Br)cc1Cl	-	-	-	5.2	-	-
CCOc1cccc(-c2c(C(=O)N/N=C(\C)c3cccnc3)nnn2-c2nonc2N)c1	-	60	-	-	-	-
C[C@H](CO)N1C[C@H](C)[C@H](CN(C)C(=O)Nc2ccc3c(c2)OCCO3)OCc2cnnn2CCCC1=O	-	.	-	-	-	-
CCOc1ccccc1NC(=O)c1cc2ccccc2o1	-	.	0.9	-	-	-
c1ccc2c(c1)nc(-c1ccncc1)n2CCNc1nc(CN2CCCCC2)cs1	-	-	-	-	-	-
Cc1cc(C)n(-c2ccc(C(=O)Nc3cccnc3)cc2)n1	-	-	-	-	-	-
Cc1ccc(OCCN(C)C(=O)c2cc(COc3ccc(F)cc3F)on2)cc1	-	-	-	-	-	-
Cc1ccc(-c2csc(NC(=O)c3ccco3)n2)cc1C	-	-	-	-	4.3	-
Cc1ccc(C2NC(=O)CCC2[N+](=O)[O-])cc1 (configuration not stated)	-	-	-	-	.	-
O=C(COC(=O)c1cc2c(s1)CCC2)Nc1ccc(F)cc1	-	-	-	-	4.5	-
O=C(CSc1nnc(-c2ccccn2)o1)Nc1ccccc1Cl	-	-	-	-	-	11.2
CC(C)C(=O)Nc1cccc(NC(=O)c2cccc([N+](=O)[O-])c2)c1	-	-	-	-	5.5	-
COC(=O)C1=C(NC(=O)c2ccc(C)cc2)CCS1	-	-	1.9	-	-	-
SMILES	hcDAF-12 act	AHR activator	ssDAF12 agonist	DAX1 inh-1	DAX1 inh-2	hgDAF12 agonist
CCOC(=O)N1CCN(C(=O)c2cc3c(s2)-c2ccccc2OC3)CC1	-	-	-	-	-	-
O=C(N/N=C/c1ccccc1[N+](=O)[O-])c1ccncc1	-	-	-	-	-	-
CC(=O)Nc1ccc2c(c1)OCO2	-	-	-	-	-	-
O=C(O)c1[nH]c2ccccc2c1NS(=O)(=O)Cc1ccccc1	6.0	-	-	-	-	-
CCOc1ccc(OCC)c(NC(=O)c2ccc(CNc3c(N4CCCC4)c(=O)c3=O)cc2)c1	-	-	-	-	6.3	-
O=C(Nc1ccccc1C(F)(F)F)c1cc2ccccc2o1	-	-	-	-	5.2	13
COc1ccc(N(CC(=O)NCCc2cccc(C)c2)S(=O)(=O)c2c(C)noc2C)cc1	.	-	.	.	-	.
Clc1ccccc1OCc1nnc(-c2ccccc2Br)o1	-	-	-	-	-	-
Cc1ccc(CN=C(Nc2ccccc2)NC2CCCCC2)cc1	-	-	-	-	-	-
Cn1cncc1C#Cc1c(-c2ccc(S(C)(=O)=O)cc2)sc2ccccc12	-	-	-	-	-	-
CSc1nc2[nH]c3c(c2c2ncnn12)CCCC3	-	47	-	-	-	-
CCOc1ncccc1C(=O)Nc1ccc2c(c1)OCCCO2	-	.	-	-	-	-
CCCOc1ccc(-c2nc(OCC)c3ccccc3n2)cc1	-	-	-	-	-	-
COc1cccc(C(=O)Nc2c(F)cccc2F)c1	-	-	-	-	-	-
O=C(Nn1c(-c2ccc(Br)cc2)nc2ccccc2c1=O)c1ccc([N+](=O)[O-])cc1	-	62	-	-	-	-
S=C(NCc1ccccc1Cl)Nc1ccccc1Cl	-	-	-	-	7.4	-
Fc1ccc(-c2noc(-c3ccc4c(c3)CCO4)n2)cc1	-	62	-	-	.	-
COc1cccc(NC(=O)COC(=O)c2c(F)cccc2Cl)c1	-	-	-	-	4.4	-
N#Cc1c(N)c2ccccn2c1C(=O)c1ccc(Br)cc1	-	61	-	-	-	-
O=C1CNC(=O)/C(=C/c2ccco2)N1	-	-	-	-	4.4	-
Cn1cc(NC(=O)OCc2ccc(Cl)cc2)c(C(F)(F)F)n1	-	-	-	3.7	-	-
O=[N+]([O-])c1cc(-c2nc(-c3ccncc3)no2)ccc1Cl	-	-	-	-	-	-
COc1ccc(NC(=O)c2nc[nH]c2C(=O)N[C@@H](C)c2ccccc2)cc1	-	48	-	-	-	-
Cc1nn(-c2ccccc2)c(C)c1/C=N/n1c(-c2ccccc2Br)n[nH]c1=S	-	51	-	-	-	-
COc1cc(N2CCCC2)c(OC)cc1/C=C1/NC(=S)NC1=O	-	66	-	-	-	-

Screening results deposited in PubChem by The Scripps Research Institute Molecular Screening Center.
